Bioassay records (PubChem)
This is a sample that favours compounds with a hit; in the whole collection about 0.38% have one here.
EPAC2 antagonist = EPAC2 (human) antagonism; Q8WZA2; EPAC2 GEF exchange of Rap1B-BODIPY-GDP, fluorescence; Potency, µM (series often up to 114 µM), without a hit: at the top dose activity, negative = inhibition, usual class: inhibitors; actives 0.18% (n = 360,000); further: on the % scale 0 is the no-effect control and ±100 the full control effect; nearly all actives have a fitted effect of over 45% in size
Target sequence (Q8WZA2 whole entry, looked up): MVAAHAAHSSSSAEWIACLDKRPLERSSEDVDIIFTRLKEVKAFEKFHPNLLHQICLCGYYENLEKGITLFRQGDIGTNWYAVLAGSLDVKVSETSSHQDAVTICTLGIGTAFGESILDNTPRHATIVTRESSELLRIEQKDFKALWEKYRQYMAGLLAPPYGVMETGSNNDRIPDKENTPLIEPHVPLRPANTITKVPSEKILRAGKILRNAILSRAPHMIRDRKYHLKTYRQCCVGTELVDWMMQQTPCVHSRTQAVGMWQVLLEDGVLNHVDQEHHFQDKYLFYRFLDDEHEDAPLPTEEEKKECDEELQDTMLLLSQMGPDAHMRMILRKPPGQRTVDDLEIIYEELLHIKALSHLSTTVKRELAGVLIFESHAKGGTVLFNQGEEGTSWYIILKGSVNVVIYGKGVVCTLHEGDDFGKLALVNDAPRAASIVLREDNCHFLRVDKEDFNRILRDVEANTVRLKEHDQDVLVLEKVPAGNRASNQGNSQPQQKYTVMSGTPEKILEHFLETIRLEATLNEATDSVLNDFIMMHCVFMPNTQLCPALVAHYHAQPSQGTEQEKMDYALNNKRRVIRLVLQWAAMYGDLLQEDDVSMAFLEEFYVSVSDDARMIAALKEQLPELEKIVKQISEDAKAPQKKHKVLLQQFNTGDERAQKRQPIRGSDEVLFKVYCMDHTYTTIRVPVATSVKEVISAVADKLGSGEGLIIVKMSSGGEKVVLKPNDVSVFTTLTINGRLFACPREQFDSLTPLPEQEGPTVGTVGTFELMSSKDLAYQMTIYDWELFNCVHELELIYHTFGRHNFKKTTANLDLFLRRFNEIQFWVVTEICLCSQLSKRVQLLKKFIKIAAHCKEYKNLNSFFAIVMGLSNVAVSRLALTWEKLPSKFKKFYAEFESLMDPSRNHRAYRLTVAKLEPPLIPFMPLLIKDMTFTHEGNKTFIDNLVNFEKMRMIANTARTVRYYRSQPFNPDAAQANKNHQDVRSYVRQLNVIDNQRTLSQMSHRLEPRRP
EPAC1 agonist = activates human EPAC1 exchange factor; O95398; EPAC1 agonist qHTS, biochemical assay; response scale: 100% = response to 6.5 mM cAMP; Potency, µM (top dose mostly 154 µM), inactives show top-dose activation, hits mostly activators; actives 0.073% (n = 360,000); AID 720707; further: nearly all actives have a fitted effect of over 60% in size
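EPAC1 100 nM, Rap1B–BODIPY-GDP 250 nM, unlabeled GDP 50 uM; compound titration; 5 min RT; kinetic read ex480/em540 at 5-min intervals ×30 min; data normalized to 6.5 mM cAMP agonist control.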
EPAC2 ag = EPAC2 (human) agonism; actives 0.079% (n = 360,000); Potency, µM (titrated, usually from 154 µM), without a hit: at the top dose activation, most hits filed as activators; AID 720711; Q8WZA2; EPAC2 activation, biochemical qHTS; response scale: 100% = 6.5 mM cAMP response; further: nearly all actives have a fitted effect of over 50% in size
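Exchange assay: 100 nM EPAC2 with 250 nM Rap1B-BODIPY-GDP and 50 uM GDP. Fluorescence (ex 480/em 540 nm) read every 5 min for 30 min at room temperature. Data normalized to 6.5 mM cAMP as agonist control.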
EPAC1 antag = antagonists of human EPAC1; actives 0.14% (n = 360,000); EPAC1 GEF assay, Rap1b-BODIPY-GDP exchange fluorescence; Potency, µM (titrated, usually from 115 µM), without a hit: at the highest dose activity change, negative = inhibition, usual class: inhibitors;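 further: plate controls were vehicle for no effect and positive control for full effect; nearly all actives have a fitted effect of over 50% in size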
Numbers without * were called inactive; ? = inconclusive; ! = not active in a repeat. The call rests on the fitted dose curve; in most records, active means well fitted curve in the direction sought with a large enough effect; inconclusive means small, poorly fitted or top-dose-only effect, or another doubt; inactive means no such curve, though single readings can be large; an effect the other way counts as inactive or inconclusive. Potency means the concentration at half of the fitted maximal effect.

SMILES	EPAC2 antagonist	EPAC1 agonist	EPAC2 ag	EPAC1 antag
COc1cc(/C=C2\SC(=Nc3ccccc3)N(CCc3c[nH]c4ccccc34)C2=O)ccc1OC(C)C(=O)O (stereo not drawn)	?	100µM*	-10%	?
O=C(COc1ccccc1Cl)Nc1cccc(S(=O)(=O)NC2=NCCCCC2)c1	-4%	126µM*	3%	-13%
O=S(=O)(c1ccc(Br)cc1Cl)N1CCN(CCO)CC1	5%	-6%	-1%	-1%
CCn1c(=O)c(C(=O)Nc2ccccc2S(N)(=O)=O)c(O)c2ccccc21	-4%	11%	20%	56µM*
COc1ccc(OC)c2c1C(=O)c1ccccc1C2=O	66%	89µM*	89µM*	77%
Cc1cccc(C)c1NC(=O)C1(C)CN(S(C)(=O)=O)CC(=O)N1CCc1ccccc1F (stereo not drawn)	-20%	5%	-1%	8%
CCOC(=O)N1C(=O)NC(=O)C1c1ccc(OC)cc1 (stereo not drawn)	2%	5%	3%	-13%
COc1ccccc1NC(=O)C(C)N(C)Cc1ccc(Cl)s1 (stereo not drawn)	?	-1%	13%	3%
COc1cc(OC)cc(C(=O)N2CCN(C3CCC(C)CC3)CC2)c1 (stereo not drawn)	1%	-5%	-5%	-3%
O=C1CC(=O)Nc2cc(S(=O)(=O)Nc3ccc(Cl)c(C(F)(F)F)c3)ccc2N1	35µM*	-1%	-6%	-26%
CCC1NC(=O)c2cccnc2-n2c1nc1ccc(OC)cc1c2=O (stereo not drawn)	5%	-28%	-4%	9%
O=C1C(Sc2ccccc2)=C[C@@]2(O)CC[C@@H](O)[C@]1(Sc1ccccc1)[C@H]2O	2%	0%	2%	17%
CCc1nnc(NC(=O)CSc2sc3c(O)cc(=O)[nH]c3c2C#N)s1	0%	7%	10%	?
COC(=O)C1CCN(CC(=O)Nc2ccccc2Sc2ccccc2)CC1	?	13%	19%	-5%
COc1cc(CNc2ccc(O)cc2)cc(Br)c1OCc1ccccc1F	?	-1%	3%	28µM*
C[C@H]1COc2cccc(N3CCSCC3)c2S(=O)(=O)N1	4%	10%	7%	12%
CC(C)(C)c1ccc(C(=O)NCC2CCCN2S(=O)(=O)c2ccccc2)cc1 (stereo not drawn)	-25%	45µM*	-4%	?
O=C1NC[C@H](CCCCN2CCN(Cc3ccccc3)C(=O)C2=O)N(CC2CCCCC2)C1=O	0%	-6%	4%	-24%
COc1cc2ccccc2cc1C(=O)NC(=S)Nc1cccc(C(=O)O)c1	13%	?	10%	45µM*
Cc1c(C(=O)N2CCCCC2)oc2ccc(Br)cc12	?	?	4%	-12%
O=C(NC1(O)C(=O)c2ccccc2C1=O)c1ccc(C(F)(F)F)cc1	?	1%	24%	35µM*
CC1(C(=O)Nc2ccc(F)cc2F)CCN1C(=O)CCC1CCCC1 (stereo not drawn)	-19%	-11%	-9%	-7%
Cc1ccc2oc(=O)c(/C=C(\O)C(C)(C)C)nc2c1	18%	-11%	14%	-2%
CCOC(=O)/C(C#N)=C\c1ccc(N2CCN(C/C=C/c3ccccc3)CC2)cc1	70%	89µM*	50µM*	44%
CCOC(=O)C1(C)CCN1C(=O)c1ccc(C(C)(C)C)cc1 (stereo not drawn)	1%	2%	6%	-8%
SMILES	EPAC2 antagonist	EPAC1 agonist	EPAC2 ag	EPAC1 antag
COc1cc([N+](=O)[O-])ccc1-c1ccc(/C=N\n2cnnc2)o1	9%	22%	9%	-7%
Cc1ccc(/C=C(\CCC(=O)O)c2nc3ccccc3s2)cc1[N+](=O)[O-]	-1%	27%	2%	79µM*
O=S(=O)(NCC(c1ccco1)N1CCc2ccccc21)c1ccccc1 (stereo not drawn)	6%	100µM*	15%	-2%
O=C(O)COc1ccc(/C=N/NC(=O)c2ccc(-c3csc(Nc4ccc(Cl)cc4)n3)cc2)cc1	?	12%	-5%	7.9µM*
COc1ccc(CCNC(=O)CSc2nc(N)c(C#N)c(-c3cccs3)c2C#N)cc1OC	2%	-1%	-3%	32µM*
CC1(Cc2ccc(C(F)(F)F)o2)C(=O)Nc2cc(-c3ccc(F)cc3F)ccc21 (stereo not drawn)	?	-15%	-3%	-17%
CCc1nc2c(OCC(=O)N3CCOCC3)cccn2c1N(C=O)Cc1ccccc1	6%	-17%	9%	11%
Cc1ccccc1COc1cccn2c(N(C)C(=O)CCC3CCCC3)c(C)nc12	-15%	-1%	22%	-12%
O=C1C=CC(=O)c2c(O)c(N3CCN(CCOCCO)CC3)c(Br)c(O)c21	-14%	-9%	-7%	45µM*
O=c1[nH]ncc2c3ccccc3n(Cc3ccc(F)cc3)c12	6%	0%	-8%	4%
CC(C)(C)c1ccc(CC(=O)N2CCC2(C)C(=O)NCCC#N)cc1 (stereo not drawn)	8%	-1%	-2%	-7%
O=C1OC(c2ccc3ccccc3c2O)(c2ccc3ccccc3c2O)c2ccccc21	10%	-10%	6%	56µM*
COc1cc(N=Nc2ccc(C)cc2S(N)(=O)=O)c(C)cc1N	-15%	7%	14%	-12%
CC1(c2nnnn2-c2ccc3c(c2)OCCO3)CCC(=O)N1CC1CCCCC1 (stereo not drawn)	0%	-13%	5%	-4%
Cc1ccc(SCc2cc(=O)c3c(=O)n(-c4ccccc4)[nH]c3[nH]2)cc1	-23%	-1%	0%	79µM*
CN(C)c1ccc(Cc2cc3c(O)ccc(O)c3cc(Cc3ccc(N(C)C)cc3)c2=O)cc1	-5%	9%	10%	50µM*
COc1ccccc1Oc1ccnc2cc(Cl)ccc12	40µM*	-1%	6%	-17%
Cc1ccc(C)c(-n2c3nc(=O)[nH]c(=O)c-3cc3cc([N+](=O)[O-])ccc32)c1	-15%	4%	13%	56µM*
CCCn1c(SCC(=O)N(C)CC(=O)Nc2ccc(C)cc2)n[nH]c1=O	7%	1%	6%	24%
Nc1ncc(Br)cc1S(=O)(=O)Nc1cc(C(F)(F)F)cc(C(F)(F)F)c1	16µM*	-23%	-13%	?
O=C1S/C(=C/c2ccc(N3CCOCC3)o2)C(=O)N1Cc1ccc(F)cc1	11%	4%	?	1%
CC(C)N(CCNS(=O)(=O)c1ccc(Cl)cc1)C(C)C	21%	-11%	10%	4%
Clc1ccc(C2Nc3cccc4cccc(c34)N2)c(Cl)c1	10µM*	11%	6%	-6%
CC(=O)c1ccc2c(c1)C1C=CCC1C(C(=O)O)N2 (stereo not drawn)	4%	0%	3%	50µM*
O=c1cc(-c2ccc(O)cc2)oc2c1ccc1ccccc12	7%	-1%	-4%	1%
CN1c2ccccc2C(C)(C)C12C=Nc1c(cc(N3CCOCC3)c3ccccc13)O2 (stereo not drawn)	-25%	10%	4%	89µM*
CCN1C(=O)N(S(=O)(=O)C(F)(F)F)[C@@H](c2ccccc2)C(C(=O)OC)=C1C	32µM*	-20%	3%	-9%
